# Hit rate of the full screen: of about 310,000 compounds, about 18,000 (5.8%) were called active. Not shown: some 22% with an inconclusive outcome. The call rests on the fitted dose curve; in most records, active means well fitted inhibition curve with a large enough effect; inconclusive means small, poorly fitted or top-dose-only effect, or another doubt; inactive means no such curve, though single readings can be large or run the other way. For the sample, actives were picked, then their nearest neighbours and some compounds at random.
# Assay: Primary qHTS for delayed death inhibitors of the malarial parasite plastid, 48 hour incubation
# Conditions: P. falciparum luciferase growth in erythrocytes; series mostly up to 28.7 µM; activity change, negative = inhibition: at the top concentration
# Procedure, shortened: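 In quantitative HTS format, infected erythrocytes bearing luciferase-reporter parasites were treated for a single generation at 37 C. Luminescence after adding detection reagent served as the growth measure.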
# On the % scale 0 is the no-effect control and ±100 the full control effect; potency means the concentration at half of the fitted maximal effect.
SMILES,"activity change, negative = inhibition",Potency
CC(=O)N1CCN(C(=O)c2cc(-c3ccc(C)o3)nc3ccccc23)CC1,14.6% (inactive),
Cc1cccc(CNS(=O)(=O)c2ccc(-c3cnc(C4CC4)o3)cc2)c1,4.74% (inactive),
CCN(CC)CCC(c1ccc2c(c1)OCO2)c1c(OC)cc(OC)c2c(-c3ccccc3)cc(=O)oc12 (stereo not drawn),,9.28 µM (active)
COc1cc(C(=O)OCC(=O)NC(C)CCc2ccccc2)cc(OC)c1OC (stereo not drawn),-10.2% (inactive),
COC(=O)C1C(=O)NCC1c1ccc(OC)cc1 (stereo not drawn),23.4% (inactive),
COc1cc([N+](=O)[O-])ccc1NC(=O)COC(=O)CCOc1ccc(C)cc1,-17.7% (inactive),
CC(=O)Nc1ccc(NC(=O)C(NS(=O)(=O)c2ccc3c(c2)OCCO3)C(C)C)cc1 (stereo not drawn),-15.4% (inactive),
CC(C)c1ccc(O)c(CN2CCN(c3ccccc3)CC2)c1,,3.29 µM (active)
CC(C)CCN1CCN=C1N(C)C,37% (inactive),
Cc1ccc(NC(=O)C/C(N)=N/O)cc1Cl,2.93% (inactive),
Cc1ccc(C23CC4CC(CC(C(=O)NCC(=O)O)(C4)C2)C3)cc1,18.8% (inactive),
C=CC(COCc1ccccc1)N(Cc1ccccc1)S(=O)(=O)c1ccccc1Br (stereo not drawn),,9.28 µM (active)
COc1ccc(-c2nc(CS(=O)(=O)CC(=O)NCc3cccc(Br)c3)c(C)o2)cc1,3.55% (inactive),
COc1ccc(C2=NO[C@@H]3C(=O)N(Cc4ccccc4)C(=O)[C@H]23)cc1OC,14.1% (inactive),
Cc1cc(NC(=O)c2ccco2)c(=O)n(Cc2c(F)cccc2Cl)c1,-0.249% (inactive),
CN(C)CCNC(=O)c1[nH]nc2c1CCc1ccccc1-2,44.2% (inactive),
COc1ccccc1N1CCN(C(=O)c2cc(-c3ccc(Cl)c(Cl)c3)on2)CC1,-26% (inactive),
COc1cc(CC(=O)N2CCC(n3nccc3NC(=O)C3CC3)CC2)cc(OC)c1OC,41.4% (inactive),
COc1cccc(C(O)c2nc3ccccc3n2C)c1 (stereo not drawn),12% (inactive),
COc1ccc(NC(=O)NCc2ccc3c(c2)OCO3)c(OC)c1,1.8% (inactive),
Cc1ccc(S(=O)(=O)NC2CCCCCC2)cc1C(N)=O,23.5% (inactive),
COc1ccc(CCN2C(=O)C(C)=C(C)C2=O)cc1OC,11% (inactive),

SMILES,"activity change, negative = inhibition",Potency
N#CC1(NC(=O)COC(=O)CCN=C2NS(=O)(=O)c3ccccc32)CCCCC1,0.444% (inactive),
O=c1[nH]cnc(O)c1C(c1ccc(F)cc1)c1c(O)nc[nH]c1=O,-0.229% (inactive),
CCOC(=O)CN1CCC(c2ccccc2)CC1,-10.5% (inactive),
O=C(NNS(=O)(=O)c1ccc(F)cc1)c1ccc([N+](=O)[O-])cc1Cl,1.58% (inactive),
CCc1ccc(NC(=O)Cn2nnc(C(=O)NCc3ccc(OC)cc3)c2N)cc1,23% (inactive),
FC(F)(F)c1cnc(Oc2ccccc2-c2nnc(-c3ccc(Cl)cc3)o2)c(Cl)c1,,4.15 µM (active)
CCc1ccc(NC(=O)N2CCc3ccccc3C2)cc1,13.6% (inactive),
O=C1CC(NNc2ccccc2)C(=O)N1c1cccc(Cl)c1 (stereo not drawn),18.9% (inactive),
CC(OC(=O)CCC(=O)c1ccccc1)C(=O)Nc1ccc(F)cc1 (stereo not drawn),-0.871% (inactive),
S=C(Nc1ccc(Cl)cc1Cl)N1CCCC1,54.8% (inactive),
Cn1c(CCN2CCCCCC2)nc2cc(NC(=O)Nc3ccccc3)ccc21,,3.29 µM (active)
COC(=O)c1ccc(OC(=O)c2cnccn2)cc1,10.3% (inactive),
NC(=O)c1oc2ccccc2c1NC(=O)CS(=O)(=O)c1ccccc1,37.2% (inactive),
CCn1cc(C(=O)NCCCN2CCCCCC2)c(=O)c2cc(S(=O)(=O)N3CCc4ccccc4C3)ccc21,,5.22 µM (active)
CC(C)Oc1ccc(CCc2nnc(SCC(=O)O)n2-c2ccccc2)cc1,1.18% [at 5.75 µM] (inactive),
CCn1c(=O)c2ccccc2n(CC(=O)N2CCCc3ccccc32)c1=O,-13.9% (inactive),
C=CCn1c(=O)c(C(=O)Nc2ncccc2O)c(O)c2ccccc21,61.6% (inactive),
CC(C)Oc1ccc(S(=O)(=O)N2CCOCC2)cc1NC(=O)C1CCCC1,-22.1% (inactive),
O=C(/C=C/c1ccccc1)c1ccccc1O,28.4% (inactive),
CC(=O)Nc1ccc(-c2csc(NC(=O)Nc3ccccc3)n2)cc1,-5.54% (inactive),
O=C(O)c1ccc(S(=O)(=O)N2CCOCC2)o1,23.6% (inactive),
Cc1ccc(CNCc2ccc3c(c2)OCO3)c(C)c1,3.76% (inactive),

SMILES,"activity change, negative = inhibition",Potency
COc1ccc(C(=O)NCc2nnc(SCC(=O)Nc3cccc(OC)c3)o2)cc1,15.9% (inactive),
O=c1c2ccccc2nc(CSc2nnnn2-c2ccccc2)n1-c1ccccc1,21.2% (inactive),
CCCC(C)NC(=O)C1CCN(C(=O)C2CC(=O)N(c3ccc(C)cc3)C2)CC1 (stereo not drawn),13.8% (inactive),
Cc1ccc(S(=O)(=O)CCC(=O)OCC(=O)NCCc2ccc(S(N)(=O)=O)cc2)cc1,-10.4% (inactive),
CCNC(=O)CN(c1ccc(C)cc1)S(=O)(=O)c1ccc(SC)cc1,-15.6% (inactive),
CCCN1CCN(C(=O)CCCNC(=O)c2ccc(Cl)cc2)CC1,-0.322% (inactive),
Cc1nnc(SCc2ccc(C(=O)c3ccc(Cl)cc3)o2)n1-c1ccccc1,,14.7 µM (active)
COc1cc(OC)c(C(=O)NC2CCCCCC2)cc1OC,0.054% (inactive),
Cc1coc2c(O)cc3c(c12)OC1(N2CCCCC2)C(=O)NCCCC31 (stereo not drawn),,11.7 µM (active)
CC(C)S(=O)(=O)c1csc(NC(=O)Nc2ccc(Cl)cc2)c1Cl,,5.22 µM (active)
O=C(Nn1cnnc1)c1cc(Cl)ccc1Cl,2.15% (inactive),
COC(=O)c1ccc(N2CCOCC2)c(NC(=O)c2ccc(Br)o2)c1,2.02% (inactive),
COc1ccc(C(=O)NCc2ccc(C)cc2)cc1S(=O)(=O)N1CCCC1,-27.2% (inactive),
Cc1ccc2nc(SCC(=O)Nc3cccc4ccccc34)nc(=O)n2c1,-6.05% (inactive),
Cn1c(=O)n(C)c2cc(S(=O)(=O)N3CCCc4ccccc43)ccc21,-12.1% (inactive),
CCN(CCn1cccn1)Cc1cn[nH]c1-c1ccc(OC)cc1F,1.61% (inactive),
O=C(c1cc(COc2ccc(F)cc2F)on1)N1CCOCC1,56.8% (inactive),
C/C(CC(=O)NCc1ccc(Cl)cc1)=N\NC(=O)COc1ccc(C)cc1Br,30.4% (inactive),
CN(Cc1c(F)cccc1Cl)S(=O)(=O)c1cccs1,24.5% (inactive),
CCCc1nnc(NC(=O)CCC(=O)N2CCN(S(=O)(=O)c3ccc(OC)cc3)CC2)s1,-11.4% (inactive),
Cc1sc2ncn(CC(=O)NCCN(C)C)c(=O)c2c1S(=O)(=O)N1CCC(C)CC1,4.82% (inactive),
Cc1ccc(C(=O)NCC(=O)OCC(=O)NC2CCCCCCC2)cc1,-0.0814% (inactive),

SMILES,"activity change, negative = inhibition",Potency
CCN(CC)S(=O)(=O)c1ccc(N2CCOCC2)c(NC(=O)C(C)Oc2ccc(F)cc2)c1 (stereo not drawn),,4.65 µM (active)
COCCNC(=O)c1ccc(-n2c(SCc3cccnc3)nc3ccccc3c2=O)cc1,11.7% (inactive),
CNC(=O)c1ccsc1NC(=O)c1ccc(S(=O)(=O)N2CCOCC2)cc1,-5.56% (inactive),
CN1c2ccc([N+](=O)[O-])cc2C(C)(C)C12C=Cc1cc(C(=O)O)ccc1O2 (stereo not drawn),16.2% [at 0.00184 µM] (inactive),
O=C(NNC(=O)c1cccnc1)Nc1ccccc1,-5.94% (inactive),
O=C(NNc1c2ccccc2nc2ccccc12)c1cc2ccccc2cc1O,,11.7 µM (active)
CC1(c2nnc(Cc3ccccc3)o2)CC(c2ccccc2F)=NO1 (stereo not drawn),5.51% (inactive),
CCC(=O)Nc1ccc(C(=O)NNC(=O)c2ccc(Cl)cc2)cc1,0% (inactive),
Cc1cccc(OCC(=O)NC(=S)Nc2ccccc2N2CCOCC2)c1,6.3% (inactive),
COc1cccc(C(=O)N2CCCC(CCC(=O)NCc3ccc(F)c(F)c3)C2)c1 (stereo not drawn),-0.317% (inactive),
CN1C2C=C(N(C(=O)c3ccc(Cl)cc3)c3ccccc3)CC1CC2 (stereo not drawn),-24.9% (inactive),
Cc1ccc(CNC(=O)c2cc(-c3ccccc3C)n(CC3CC(c4cccc([N+](=O)[O-])c4)=NO3)n2)cc1 (stereo not drawn),,5.22 µM (active)
O=c1onc(-c2cccs2)n1Cc1ccccc1,-11.5% (inactive),
COc1c(O)ccc2c1CN1CCc3cc4c(cc3C1C2)OCO4 (stereo not drawn),,1.85 µM (active)
CCOC(=O)c1ccccc1NC(=O)COC(=O)C(Cc1c[nH]c2ccccc12)NC(C)=O (stereo not drawn),15.1% (inactive),
CC1CCCN(CC(=O)Nc2cc(Cl)ccc2Oc2ccccc2)C1 (stereo not drawn),,14.7 µM (active)
CC(C)c1ccc(/C=C2\NC(=O)NC2=O)cc1,34.2% (inactive),
CCN(Cc1ccccc1)C(=O)Cc1ccc(OC)c(S(=O)(=O)N2CCOCC2)c1,-15.6% (inactive),
CCCCn1c(N)c(N(CCOC)C(=O)CSCC(=O)Nc2cccc(C)c2)c(=O)[nH]c1=O,-10.7% (inactive),
CCc1cccc(NC(=O)COC(=O)C2CCN(c3ccc(C(F)(F)F)cn3)CC2)c1,52.4% (inactive),
CCC(=O)Nc1ccccc1C(=O)N1CCN(Cc2ccccc2)CC1,-10.3% (inactive),
O=C(Nn1cc(C(=O)N2CCN(c3ccccc3F)CC2)c2ccccc2c1=O)c1cnccn1,,10.4 µM (active)

SMILES,"activity change, negative = inhibition",Potency
COC(=O)c1ccc2ccccc2c1OC1OC(CO)C(O)C(O)C1NC(C)=O (stereo not drawn),4.79% (inactive),
COc1ccccc1OC(C)C(=O)Nc1ccc(S(=O)(=O)Nc2nccs2)cc1 (stereo not drawn),-1.18% (inactive),
COc1ccc(C(=O)Nc2ccc3nc(N4CCCCC4)cc(C)c3c2)cc1OC,,3.7 µM (active)
Cc1ccc(C2Nc3ccccc3C(=O)N2CCN2CCNC2=O)cc1 (stereo not drawn),-5.97% (inactive),
COc1ccc(-c2cc(C(=O)N3CCN(Cc4ccc5c(c4)OCO5)CC3)on2)cc1OC,-17.8% (inactive),
CC(C)(C)c1ccc(/C=C2\Oc3c(ccc(O)c3CN3CCN(CCO)CC3)C2=O)cc1,,10.4 µM (active)
Cn1c(N)c(C(=O)COC(=O)COc2ccc(Cl)cc2)c(=O)n(C)c1=O,20.5% (inactive),
COc1ccc(CN(C)C(=O)c2cc(-c3ccc(C)cc3C)nc3ccccc23)c(OC)c1OC,,9.28 µM (active)
C=CCn1c(-c2ccccc2OCC)n[nH]c1=S,24.5% (inactive),
C[N+](C)(C)CCNC(=O)c1cc[n+](Cc2ccccc2)c(/C=N/O)c1,-1.42% (inactive),
CC1=C(C(N)=O)C(c2ccc(Br)cc2)n2ncnc2N1 (stereo not drawn),5.11% [at 0.00184 µM] (inactive),
Cc1cc(F)ccc1S(=O)(=O)Nc1ccc(C(=O)N(C)Cc2ccco2)cc1,-12.8% (inactive),
Cc1coc2c1c(C)cc1oc(=O)c(CC(=O)NCC(=O)N[C@H](C(=O)O)C(C)C)c(C)c12,-9.45% [at 0.00184 µM] (inactive),
Cc1ccc(NC2CCCN(C(=O)CCc3cn[nH]c3)C2)cc1C (stereo not drawn),-0.298% (inactive),
COc1ccc(Br)cc1/C=N/NC(=O)c1cccc(S(=O)(=O)N2CCOCC2)c1,11.9% [at 5.75 µM] (inactive),
CC1Cc2ccccc2N1C(=O)c1cc2sccc2n1Cc1ccccc1 (stereo not drawn),,11.7 µM (active)
COc1ccc(-n2cc(CNC3CCOCC3)c(-c3cccc(F)c3)n2)cc1,,11.7 µM (active)
CCOc1ccc(OCCSc2nc3ccccc3n2CC(=O)O)cc1,-6.72% (inactive),
Cc1c(CN2CCC(CO)(CCOc3ccccc3)CC2)[nH]c2ccc(Cl)cc12,,3.7 µM (active)
Cc1ccc(NC(=O)C2CC(=O)N(c3ccc4c(c3)OCCO4)C2)cc1S(=O)(=O)N1CCCCCC1 (stereo not drawn),,11.7 µM (active)
